Screening results from PubChem.
Compounds with a hit are over-represented: about 3% of the library has one in this group of screens.
EBV LMP1 NFkB: inhibitors of Epstein-Barr LMP1-induced NF-kappaB reporter. LMP1-induced NF-kappaB luciferase reporter cells, luminescence. inhibition, % at 12.5 µM. 0.69% of 350,000 active; in the data active = inhibition above about 41%
MITF TRPM1 inh: reduces MITF-dependent TRPM1 promoter luciferase signal. SK-MEL-5 TRPM1 promoter luciferase, 24 h. inhibition, % at 12.5 µM. 0.83% of 330,000 active. AID 488899;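 active = mean inhibition across replicates of 60% or more, whatever share of single replicates reaches that level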
Peg3 prom inh: Peg3 promoter activity inhibition. HeLa PEG-Prom luciferase reporter, luminescence, overnight. 1.7% of 360,000 active. AID 588405. inhibition, % at 20 µM;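 active = inhibition of at least 50% at 20 µM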
CF NFkB block: blocks PAF-induced NF-kB reporter in cystic fibrosis cells; KKLEB NF-kB-GFP reporter, GFP fluorescence overnight; inhibition, % at 5 µM; 0.86% of 360,000 active;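 active = at least 50% inhibition at 5 µM, scaled per plate between neutral and stimulator controls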;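 note: PAF is a Pseudomonas aeruginosa culture filtrate used as stimulus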
KKLEB tox: CF airway cell cytotoxicity counter-screen; activity change (cytotoxicity), % at 5 µM; KKLEB CF airway cells viability, ATPlite luminescence, overnight; stronger effect = lower value; cells stimulated with P. aeruginosa culture filtrate; 0.36% of 360,000 active;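 active = corrected activity change at or below -50% at 5 µM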
HIF-2a block: HIF-2a inhibition | 786-0 RCC cells HIF-2a reporter, luciferase luminescence, overnight | inhibition, % at 18.8 µM | 0.72% of 360,000 active;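 active = inhibition of the luminescence signal of 40% or more relative to plate controls, in a single-dose primary screen at 18.75 µM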
Of the large screens only hits and unclear results are named; the others gave an inactive call; ! = repeats disagree.

O=C1NC[C@H](CC2CCCCC2)N(CCC23CC4CC(CC(C4)C2)C3)C1=O	none (no result: EBV LMP1 NFkB, MITF TRPM1 inh, Peg3 prom inh, CF NFkB block, KKLEB tox)
Nc1ccc(S(=O)(=O)c2ccccc2)nc1	none (no result: MITF TRPM1 inh)
CN(C)c1ccc(/C=C/c2ccc3ccccc3[n+]2C)cc1	MITF TRPM1 inh 87.8
CC(=O)Nc1ccc(C(=O)N2CCCCC2c2cc(C(=O)NCc3ccc(F)cc3)no2)cc1 (configuration not stated)	none (no result: EBV LMP1 NFkB, MITF TRPM1 inh)
CN(C)S(=O)(=O)c1ccc(-c2csc(N/N=C/c3ccco3)n2)cc1	MITF TRPM1 inh 72, Peg3 prom inh 61
COC(=O)C1C(C(=O)OC)C1(c1ccccc1)c1ccccc1 (configuration not stated)	none
O=C(NNC(=O)C12CC3CC(CC(C3)C1)C2)c1ccccn1	Peg3 prom inh 60
Cc1ccc2sc(N(CCCN(C)C)C(=O)c3ccc(S(=O)(=O)N4CCOCC4)cc3)nc2c1C	none
Cc1ccc(C(=O)N/N=C/c2cccc(OC(=O)/C=C/c3ccco3)c2)cn1	none
CC(C)(C)OC(=O)NCc1ccc(NC(=O)c2nc[nH]c2C(=O)NCCCNC(=O)c2[nH]cnc2C(=O)Nc2ccc(CNC(=O)OC(C)(C)C)cc2)cc1	Peg3 prom inh 78.3
O=C(OCc1cn([C@H]2C[C@H](c3ccc(Cl)cc3)N(CC3CCCCC3)C[C@@H]2O)nn1)c1ccccc1	none (no result: MITF TRPM1 inh)
CCOC(=O)N1CCN(S(=O)(=O)c2ccc(C(=O)Nc3sc4c(c3C(N)=O)CCN(CC)C4)cc2)CC1	Peg3 prom inh 76.1
CN1CCN(c2ccccc2NC(=O)Cn2ncc3c([nH]c4ccccc43)c2=O)CC1	none
CN1C(=O)/C(=N\OC(=O)c2cccc3ccccc23)c2ccccc21	Peg3 prom inh 74
N=c1c2c(ncn1Cc1ccco1)Oc1c(ccc3ccccc13)C2c1ccccc1 (configuration not stated)	Peg3 prom inh 80
CCOC(=O)c1sc(NC(=O)CSc2nc3c(c(=O)n2-c2ccc(C)cc2)SCC3)c(C(=O)OCC)c1C	KKLEB tox -60.0 (no result: MITF TRPM1 inh)
O=C(c1ccc(Cl)cc1)N1CCN(c2ccnc3cc(Cl)ccc23)CC1	EBV LMP1 NFkB 49.6
O=C(c1ccco1)N1CCN(S(=O)(=O)/C=C/c2ccccc2)CC1	EBV LMP1 NFkB 49.2
Cc1onc(-c2ccccc2)c1C(=O)Nc1cc(C(F)(F)F)ccc1N1CCOCC1	EBV LMP1 NFkB 68.9
CN(C)CCNc1ncnc2c1ncn2[C@H]1CN(Cc2ccccc2)C[C@@H](CO)O1	none (no result: EBV LMP1 NFkB, MITF TRPM1 inh)
CO[C@@]12[C@H](COC(N)=O)C3=C(C(=O)C(C)=C(N)C3=O)N1C[C@@H]1N[C@@H]12	none
COc1ccc(C(=O)c2cc([N+](=O)[O-])ccc2N2CCOCC2)cc1	CF NFkB block 59.5
CC1(C(=O)NS(=O)(=O)c2ccc(F)cc2F)CCN1C(=O)C1CCCCC1 (configuration not stated)	none (no result: EBV LMP1 NFkB, MITF TRPM1 inh)
Cc1ccc(C)c(OCCn2cc(/C=C(\C#N)C(=O)NCc3ccco3)c3ccccc32)c1	CF NFkB block 57, KKLEB tox -58
CCOC(=O)C1=C(C)N(C)C(=O)NC1c1ccccc1OC (configuration not stated)	EBV LMP1 NFkB 40
Cc1ccc(-n2nc3c(N4CCC(C(=O)NCc5ccc(C)o5)CC4)nnc(C)c3c2C)cc1	none
COc1ccc(N2CCN(c3cncc(C)n3)CC2)cc1	none (no result: EBV LMP1 NFkB, MITF TRPM1 inh)
COc1ccc(S(=O)(=O)N2CCOCC2)cc1NC(=O)CCCOc1ccc(C(C)=O)cc1	none (no result: MITF TRPM1 inh)
CC(Oc1cccc(Cl)c1)C(=O)Nc1nc(-c2ccccn2)cs1 (configuration not stated)	MITF TRPM1 inh 64
CCCOCCOC(=O)c1[nH]c2c(c1C)C(=O)CC(c1cc(OC)ccc1OC)C2 (configuration not stated)	CF NFkB block 54.0
CCOc1cc(-c2ccccc2)nc2c1CN(S(=O)(=O)c1ccc(C)cc1)C(c1cccc(Cl)c1)C2 (configuration not stated)	none (no result: EBV LMP1 NFkB, MITF TRPM1 inh, Peg3 prom inh, CF NFkB block, KKLEB tox)
Cc1ccc(N=Nc2ccc(O)c3ncccc23)cc1	MITF TRPM1 inh 87
Cc1ccc(NC(=O)Cn2cnc(C(=O)Nc3ccc(C)c(C)c3)n2)cc1C	none
CC(C)CC(N)c1csc(NC(=O)Nc2ccccc2-c2ccccc2)n1 (configuration not stated)	Peg3 prom inh 104 (no result: EBV LMP1 NFkB, MITF TRPM1 inh)
CCNC(=O)C1(C)CCN1CCC(=O)c1ccc(C)cc1 (configuration not stated)	none (no result: EBV LMP1 NFkB, MITF TRPM1 inh)
CCCS(=O)(=O)N1CCCC(C(=O)NC2CCCC(C)C2C)C1 (configuration not stated)	EBV LMP1 NFkB 59.5
CCN(C(=O)CSc1nnc(Nc2cccc(C)c2C)s1)C1CCS(=O)(=O)C1 (configuration not stated)	EBV LMP1 NFkB 47
CCNC(=O)C1(C)CCN(C(=O)c2c(F)cccc2F)C1 (configuration not stated)	none (no result: EBV LMP1 NFkB, MITF TRPM1 inh)
CC(C)C[C@H](CO)N(Cc1ccccc1)S(=O)(=O)N(Cc1ccccc1)[C@@H](CO)CC(C)C	Peg3 prom inh 53.4
Cc1csc(NC(=O)CSc2nc3[nH]c(=O)cc(O)c3s2)n1	MITF TRPM1 inh 87, Peg3 prom inh 99, CF NFkB block 71
O=c1cc(-c2ccccc2)oc2ccc(Cl)cc12	none
Cc1[nH]nc(-c2cccnc2)c1N=NN(C)C	MITF TRPM1 inh 72.5, Peg3 prom inh 71.2
Cc1ccc(C(=O)N2CCN3C(=O)c4ccccc4C23c2ccc(Cl)cc2)cc1 (configuration not stated)	none
COc1ccc(S(=O)(=O)N2CCN(CC(=O)Nc3cc(OC)cc(OC)c3)CC2)cc1	EBV LMP1 NFkB 78.9
O=C(Nc1ccc(N2CCCC2)c(Cl)c1)c1ccco1	none
Cc1ccc2sc(N(CCCN(C)C)C(=O)c3nc4ccccc4s3)nc2c1C	none
Cc1ccc(-c2nc(N/N=C/c3cccnc3)c3ccccc3n2)cc1	KKLEB tox -71
BrC(=C\c1ccccc1)/C=N/Nc1ccc2nncn2n1	none
COc1cc(C(=O)Nc2nc(-c3ccc(Cl)cc3)c(C)s2)ccc1OCC(=O)Nc1ccc(F)cc1	KKLEB tox -58.4
CC(C)(C)OC(=O)NCCCCCNC(=O)c1[nH]cnc1C(=O)Nc1ccc(Cl)cc1	none
O=c1c(Br)c(N2CCCC2)cnn1-c1ccccc1	none
NC(Cc1ccc(Cl)cc1)c1csc(Nc2ccc(C(F)(F)F)cn2)n1 (configuration not stated)	Peg3 prom inh 101 (no result: EBV LMP1 NFkB, MITF TRPM1 inh)
CCN(Cc1ccccc1)S(=O)(=O)c1ccc(C(=O)N(CCCN(C)C)c2nc3c(C)c(C)ccc3s2)cc1	Peg3 prom inh 93
CCOC(=O)C1=CCC(c2cccs2)N(S(=O)(=O)c2ccc(C)cc2)C1 (configuration not stated)	none (no result: EBV LMP1 NFkB, MITF TRPM1 inh)
Cc1ccc(CN(CC(=O)NC2CCCC2)C(=O)c2csnn2)cc1	none
CCCCN(C(=O)c1ccccc1F)c1c(N)n(CCC)c(=O)[nH]c1=O	Peg3 prom inh 73.2
Cc1c(C(=O)N2CCN(Cc3ccc4c(c3)OCO4)CC2)sc2ncnc(N3CCN(c4ccccc4)CC3)c12	Peg3 prom inh 57.5
